PubChem BioAssay (Tox21)
Values without a mark were called inactive. Results filed as inconclusive are left out. Where a call stands in place of a potency, no number is given. The source made the active and inactive calls. Calls follow the shape of the dose curve; as a rule, active = well fitted curve in the direction sought with a large enough effect in the repeat runs; inconclusive = weak or mixed curves; inactive = no such curve, though single readings can be large; an effect the other way counts as inactive or inconclusive.

Experiments:
[1] = A CellTox Green Cytotoxicity Assay to monitor cytotoxicity in HEK293 cells - 40 hour (AID 1224871); also: nearly all actives have a fitted effect of over 45% in size
Procedure, shortened: (§1)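 Fluorescence intensity, read at 0, 8, 16, 24, 32 and 40 h of compound treatment, reflected dye binding to DNA of dead HEK293 cells; compounds (23 nL, DMSO) were added 5 h after plating cells with reagent.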

[2] = qHTS RealTime-Glo MT Cell Viability Assay in HEK293 cells - 16 hour (AID 1224872); also: top concentration of the series differs between compounds; nearly all actives have a fitted effect of over 50% in size
Procedure, shortened: (§2)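 HEK293 cells were seeded at 600 cells/well together with NanoLuc luciferase and cell-permeant prosubstrate, preincubated 5 h at 37 C/5% CO2, then given compound in DMSO by pintool. Luminescence from viable-cell prosubstrate reduction was read repeatedly over 40 h.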

[3] = qHTS RealTime-Glo MT Cell Viability Assay in HepG2 cells - 8 hour (AID 1224873); also: nearly all actives have a fitted effect of over 55% in size
Procedure, shortened: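 Real-time viability: cells seeded at 600 per well together with NanoLuc and cell-permeant prosubstrate, compounds added after 5 h incubation. Luminescence tracked at 0, 8, 16, 24, 32 and 40 h of exposure.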

[4] = qHTS RealTime-Glo MT Cell Viability Assay in HEK293 cells - 40 hour (AID 1224874); settings: RealTime-Glo luminescence; max response: active compounds read low; also: nearly all actives have a fitted effect of over 50% in size
Procedure, shortened: (§3)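 Viable HEK293 cells reduce a cell-permeant prosubstrate; the product diffuses out and is consumed by NanoLuc in the medium to give light. Compounds went in after a 5 h incubation and plates were read over the treatment course.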

[5] = A CellTox Green Cytotoxicity Assay to monitor cytotoxicity in HEK293 cells - 24 hour (AID 1224875); also: series mostly up to about 77 µM; nearly all actives have a fitted effect of over 45% in size
Procedure, shortened: as §1

[6] = A CellTox Green Cytotoxicity Assay to monitor cytotoxicity in HepG2 cells - 16 hour (AID 1224876); also: nearly all actives have a fitted effect of over 45% in size
Procedure, shortened: (§4)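 Using 1536-well format, dye-containing HepG2 suspension was seeded, allowed 5 h at 37 C/5% CO2, dosed by pintool with compounds, positive and negative controls, and imaged for fluorescence across 40 h.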

[7] = qHTS RealTime-Glo MT Cell Viability Assay in HepG2 cells - 32 hour (AID 1224877); also: nearly all actives have a fitted effect of over 55% in size
Procedure, shortened: (§5)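 HepG2 cells were seeded at 600 cells/well together with NanoLuc luciferase and a cell-permeant prosubstrate, preincubated 5 h at 37 C/5% CO2, then pin-dosed with compounds in DMSO. Nonlytic luminescence from viable cells was read at each time point.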

[8] = A CellTox Green Cytotoxicity Assay to monitor cytotoxicity in HepG2 cells - 24 hour (AID 1224878); also: nearly all actives have a fitted effect of over 45% in size
Procedure, shortened: as §4

[9] = A CellTox Green Cytotoxicity Assay to monitor cytotoxicity in HepG2 cells - 40 hour (AID 1224879); also: nearly all actives have a fitted effect of over 40% in size; also: potency is read from the fitted curve at half-maximal effect
Procedure, shortened: as §4

[10] = A CellTox Green Cytotoxicity Assay to monitor cytotoxicity in HEK293 cells - 32 hour (AID 1224881); also: nearly all actives have a fitted effect of over 40% in size
Procedure, shortened: as §1

[11] = A CellTox Green Cytotoxicity Assay to monitor cytotoxicity in HepG2 cells - 0 hour (AID 1224882); also: nearly all actives have a fitted effect of over 35% in size
Procedure, shortened: as §4

[12] = A CellTox Green Cytotoxicity Assay to monitor cytotoxicity in HepG2 cells - 32 hour (AID 1224883); also: nearly all actives have a fitted effect of over 50% in size
Procedure, shortened: as §4

[13] = qHTS RealTime-Glo MT Cell Viability Assay in HepG2 cells - 16 hour (AID 1224885); also: nearly all actives have a fitted effect of over 50% in size
Procedure, shortened: as §5

[14] = qHTS RealTime-Glo MT Cell Viability Assay in HEK293 cells - 24 hour (AID 1224886)
Procedure, shortened: as §2

[15] = qHTS RealTime-Glo MT Cell Viability Assay in HEK293 cells - 8 hour (AID 1224887)
Procedure, shortened: as §3

[16] = A CellTox Green Cytotoxicity Assay to monitor cytotoxicity in HEK293 cells - 16 hour (AID 1224888); also: nearly all actives have a fitted effect of over 35% in size
Procedure, shortened: as §1

[17] = qHTS RealTime-Glo MT Cell Viability Assay in HepG2 cells - 0 hour (AID 1224889); also: nearly all actives have a fitted effect of over 50% in size; also: potency is read from the fitted curve at half-maximal effect
Procedure, shortened: as §5

[18] = qHTS RealTime-Glo MT Cell Viability Assay in HEK293 cells - 0 hour (AID 1224880); also: nearly all actives have a fitted effect of over 45% in size; also: potency is read from the fitted curve at half-maximal effect
Procedure, shortened: as §3

[19] = A CellTox Green Cytotoxicity Assay to monitor cytotoxicity in HEK293 cells - 8 hour (AID 1224884); also: nearly all actives have a fitted effect of over 35% in size
Procedure, shortened: as §1

Row | SMILES | Potency [1] | Potency [2] | outcome [3] | max response [4] [%] | Potency [5] | Potency [6] | Potency [7] | Potency [8] | Potency [9] | Potency [10] | Potency [11] | Potency [12] | outcome [13] | Potency [14] | Potency [15] | Potency [16] | Potency [17] | Potency [18] | Potency [19]
1 | CCC(C)CCCC(C)(C)O (stereo unspecified) | inactive | inactive | inactive | 21.8 | inactive | inactive | inactive | inactive | inactive | inactive | inactive | inactive | inactive | inactive | inactive | inactive | inactive | – | –
2 | CC(C)C/C=C(\C=O)c1ccccc1 | inactive | inactive | inactive | – | inactive | inactive | inactive | inactive | inactive | inactive | inactive | inactive | inactive | inactive | inactive | inactive | inactive | inactive | inactive
3 | CCc1ccc(C(=O)C(C)CN2CCCCC2)cc1 (stereo unspecified) | inactive | – | inactive | 7.68 | inactive | inactive | inactive | inactive | inactive | – | inactive | inactive | inactive | – | inactive | inactive | inactive | inactive | inactive
4 | CC(C)(C(=O)O)c1ccc(C(O)CCCN2CCC(C(O)(c3ccccc3)c3ccccc3)CC2)cc1 (stereo unspecified) | inactive | – | inactive | – | inactive | inactive | inactive | inactive | inactive | inactive | inactive | inactive | – | – | inactive | inactive | inactive | – | inactive
5 | CC(C)(C)c1ccc(CCC=O)cc1 | inactive | inactive | inactive | 3.22 | inactive | inactive | inactive | – | – | inactive | inactive | – | inactive | – | inactive | inactive | inactive | inactive | –
6 | CCOCCn1c(N2CCCN(C)CC2)nc2ccccc21 | inactive | inactive | inactive | -3.4 | inactive | inactive | inactive | inactive | – | – | inactive | inactive | inactive | inactive | inactive | inactive | inactive | – | inactive
7 | CCC(=O)O[C@]1(C(=O)COC)[C@@H](C)C[C@H]2[C@@H]3CCC4=CC(=O)C=C[C@]4(C)C3(F)[C@@H](O)C[C@@]21C (stereo partly specified) | inactive | – | inactive | -19.2 | inactive | inactive | inactive | inactive | – | inactive | inactive | inactive | inactive | – | inactive | inactive | inactive | inactive | inactive
8 | O=C(c1ccco1)N1CCNCC1 | inactive | – | inactive | – | inactive | inactive | inactive | inactive | inactive | inactive | inactive | inactive | – | inactive | inactive | inactive | inactive | inactive | –
9 | Nc1ccccc1Nc1ccccc1 | inactive | inactive | inactive | – | inactive | inactive | inactive | inactive | inactive | inactive | inactive | inactive | – | inactive | – | inactive | inactive | inactive | inactive
10 | CCc1c(C)[nH]c2c1C(=O)C(CN1CCOCC1)CC2 (stereo unspecified) | inactive | – | inactive | 2.91 | inactive | inactive | inactive | inactive | – | – | inactive | inactive | inactive | inactive | inactive | inactive | inactive | inactive | inactive
11 | C=CC(C)CCC=C(C)C (stereo unspecified) | inactive | inactive | inactive | 0.513 | inactive | inactive | inactive | inactive | inactive | inactive | inactive | inactive | inactive | inactive | inactive | inactive | inactive | inactive | –
12 | CC(C)(C)NCC(O)COc1ccc(NC(=O)NC2CCCCC2)cc1 (stereo unspecified) | inactive | – | – | – | inactive | inactive | – | inactive | inactive | – | inactive | inactive | – | – | – | – | – | – | inactive
13 | CC(C)Oc1ccccc1O | inactive | – | inactive | 2.84 | inactive | inactive | inactive | inactive | inactive | inactive | inactive | inactive | inactive | inactive | inactive | inactive | inactive | inactive | inactive
14 | Cc1cc(SC2=C(O)C[C@@](CCc3ccc(N)cc3)(C(C)C)OC2=O)c(C(C)(C)C)cc1CO | inactive | inactive | inactive | -1.78 | inactive | inactive | inactive | inactive | – | inactive | inactive | inactive | – | inactive | inactive | inactive | 19.5 µM (active) | 11 µM (active) | inactive
15 | O=C(Nc1ccc2c(c1)Cc1ccccc1-2)C(F)(F)F | inactive | – | inactive | – | inactive | inactive | inactive | inactive | – | inactive | inactive | inactive | inactive | – | inactive | inactive | inactive | inactive | inactive
16 | c1ccc(CN(Cc2ccccc2)Cc2ccccc2)cc1 | inactive | inactive | inactive | 4.19 | inactive | inactive | inactive | – | 15.5 µM (active) | inactive | inactive | – | inactive | inactive | inactive | inactive | inactive | inactive | inactive
